# The supplement of paper PMC8728848
# Only a selection was taken, and the strongest signals are over-represented in it overall.
# B1: PX9937J-pdi-523-26-523 (Parabacteroides distasonis) (protein)
# chain: EPVSSISDANYWKSPDLFKAFNIGLHGLLRSQSSYNIFVLGEPRSDIYGDQPFGGEATQGVERFSYNTINAEFTGISNFANFYTTLNQINLMIRRTNETDLLGEAEKNYYLGQAYGLRAYIYFHLLRSWGDVIITTEPTLGSELDISHLDKAASPASEVMDLIKKDIDASEKAFGGDYSYKQGKCYWSKPATLMLKGEVYLWSGRQMGGGTGDYTVAKTALQDLQQNGNLKLQEKFTDVFSFNNKENSEMIFALHSGKEDDFMMWRDYNWRNNMVPQREYMAGYCDETGTPFLEIPGYNLQGLMRYQVKKDHYLKSFREGDTRLKGTLKAVYKKHEDGTLEYIAPIQYKFQGTTLEGSNERSWYDDYPIYRYADALLLLAEAKALLGEDPSTEINAVRERAYGSEYFNAHKNEVAYPNDKGSFYNDNPFEAGDENVMEAILKERLREFFFEGKRWYDLRRFGKDYVLKYTTAQESRLLWPINEGALTNNPALKQTPGY
# Legend:
# Experiment in all cases: glycan array binding signal (z-score within array); higher = stronger binding
# Details in all cases: glycan notation: IUPAC condensed, linker removed
# [1] = target: Gal3S6S(b1-4)GlcNAc
# Summary of the method: (§1)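 From the Consortium for Functional Glycomics database, 3228 arrays were curated, keeping only those whose protein sequence was available. Binding is given as a within-array Z-score averaged across arrays sharing a protein sequence and across linkers. Negative Z-scores can be read as non-binding.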
# [2] = target: Gal4S6S(b1-4)GlcNAc
# Summary of the method: as §1
# [3] = target: GalNAc(b1-4)GlcNAc6S
# Summary of the method: as §1
# [4] = target: GalNAc3S(b1-4)GlcNAc
# Summary of the method: as §1
# [5] = target: Glc(b1-4)Glc
# Summary of the method: as §1
# [6] = target: GlcA(b1-6)Gal
# Summary of the method: as §1
# [7] = target: GlcNAc(a1-4)Gal(b1-4)GlcNAc(b1-3)Gal(b1-4)GlcNAc
# Summary of the method: as §1
# [8] = target: GlcNAc(b1-2)Gal(b1-3)GalNAc
# Summary of the method: as §1
# [9] = target: GlcNAc(b1-2)[GlcNAc(b1-4)]Man(a1-3)[GlcNAc(b1-4)][GlcNAc(b1-2)[GlcNAc(b1-6)]Man(a1-6)]Man(b1-4)GlcNAc(b1-4)[Fuc(a1-6)]GlcNAc
# Summary of the method: as §1
# [10] = target: GlcNAc(b1-3)Gal(b1-4)GlcNAc(b1-3)Gal(b1-4)GlcNAc(b1-3)Gal(b1-4)GlcNAc(b1-3)Gal(b1-4)GlcNAc(b1-2)[GlcNAc(b1-3)Gal(b1-4)GlcNAc(b1-3)Gal(b1-4)GlcNAc(b1-3)Gal(b1-4)GlcNAc(b1-3)Gal(b1-4)GlcNAc(b1-6)]Man(a1-6)[GlcNAc(b1-3)Gal(b1-4)GlcNAc(b1-3)Gal(b1-4)GlcNAc(b1-3)Gal(b1-4)GlcNAc(b1-3)Gal(b1-4)GlcNAc(b1-2)Man(a1-3)]Man(b1-4)GlcNAc(b1-4)[Fuc(a1-6)]GlcNAc
# Summary of the method: as §1
# [11] = target: GlcNAc(b1-3)Gal(b1-4)GlcNAc(b1-3)GalNAc
# Summary of the method: as §1
# [12] = target: GlcNAc(b1-3)Gal(b1-4)GlcNAc(b1-6)[Gal(b1-3)]GalNAc
# Summary of the method: as §1
# [13] = target: GlcNAc6S(b1-3)Gal(b1-4)GlcNAc
# Summary of the method: as §1
# [14] = target: Man(a1-2)Man(a1-2)Man(a1-6)[Man(a1-3)]Man
# Summary of the method: as §1
# [15] = target: Man(a1-2)Man(a1-3)Man
# Summary of the method: as §1
# [16] = target: Man(a1-2)Man(a1-3)[Man(a1-2)Man(a1-6)]Man(a1-6)[Man(a1-2)Man(a1-2)Man(a1-3)]Man
# Summary of the method: as §1
# [17] = target: Neu5Ac(a2-3)Gal(b1-3)GlcNAc(b1-3)Gal(b1-3)GlcNAc
# Summary of the method: as §1
# [18] = target: Neu5Ac(a2-3)Gal(b1-3)[Fuc(a1-4)]GlcNAc
# Summary of the method: as §1
# [19] = target: Neu5Ac(a2-3)Gal(b1-3)[Neu5Ac(a2-6)]GalNAc
# Summary of the method: as §1
# [20] = target: Neu5Ac(a2-3)Gal(b1-4)GlcNAc(b1-6)[Gal(b1-3)]GalNAc
# Summary of the method: as §1
# [21] = target: Neu5Ac(a2-3)Gal(b1-4)[Fuc(a1-3)]GlcNAc(b1-3)Gal(b1-4)GlcNAc
# Summary of the method: as §1
# [22] = target: Neu5Ac(a2-6)Gal(b1-4)GlcNAc(b1-2)Man(a1-3)Man(b1-4)GlcNAc(b1-4)GlcNAc
# Summary of the method: as §1
# [23] = target: Neu5Ac(a2-6)Gal(b1-4)GlcNAc(b1-2)Man(a1-3)[Gal(b1-4)GlcNAc(b1-2)Man(a1-6)]Man(b1-4)GlcNAc(b1-4)GlcNAc
# Summary of the method: as §1
# [24] = target: Neu5Ac(a2-6)Gal(b1-4)GlcNAc(b1-2)Man(a1-3)[Neu5Ac(a2-3)Gal(b1-4)GlcNAc(b1-2)Man(a1-6)]Man(b1-4)GlcNAc(b1-4)GlcNAc
# Summary of the method: as §1
# [25] = target: Neu5Ac(a2-6)Gal(b1-4)GlcNAc(b1-3)Gal(b1-3)GlcNAc
# Summary of the method: as §1
# [26] = target: Neu5Ac(a2-6)Gal(b1-4)GlcNAc(b1-6)[Gal(b1-3)]GalNAc
# Summary of the method: as §1
# [27] = target: Neu5Ac(a2-8)Neu5Ac(a2-8)Neu5Ac
# Summary of the method: as §1
# [28] = target: Neu5Ac(a2-8)Neu5Gc(a2-3)Gal(b1-4)GlcNAc
# Summary of the method: as §1
# [29] = target: Neu5Ac9Ac(a2-3)Gal(b1-4)GlcNAc
# Summary of the method: as §1
binder,measurement,setting,value
B1,glycan array binding signal (z-score),[1],0.142
same,glycan array binding signal (z-score),[2],-0.181
same,glycan array binding signal (z-score),[3],4.57
same,glycan array binding signal (z-score),[4],0.755
same,glycan array binding signal (z-score),[5],-0.296
same,glycan array binding signal (z-score),[6],-0.638
same,glycan array binding signal (z-score),[7],-0.296
same,glycan array binding signal (z-score),[8],-0.438
same,glycan array binding signal (z-score),[9],-0.488
same,glycan array binding signal (z-score),[10],4.67
same,glycan array binding signal (z-score),[11],-0.404
same,glycan array binding signal (z-score),[12],-0.195
same,glycan array binding signal (z-score),[13],0.294
same,glycan array binding signal (z-score),[14],-0.284
same,glycan array binding signal (z-score),[15],-0.138
same,glycan array binding signal (z-score),[16],-0.317
same,glycan array binding signal (z-score),[17],-1
same,glycan array binding signal (z-score),[18],0.062
same,glycan array binding signal (z-score),[19],0.071
same,glycan array binding signal (z-score),[20],-0.1
same,glycan array binding signal (z-score),[21],3.41
same,glycan array binding signal (z-score),[22],-0.373
same,glycan array binding signal (z-score),[23],4.14
same,glycan array binding signal (z-score),[24],-0.327
same,glycan array binding signal (z-score),[25],-0.303
same,glycan array binding signal (z-score),[26],0.505
same,glycan array binding signal (z-score),[27],-0.094
same,glycan array binding signal (z-score),[28],9.17
same,glycan array binding signal (z-score),[29],-0.44
